Bioassay records: PubChem, several laboratories
sEH inh – blocks human soluble epoxide hydrolase activity. P34913. 91,000 tested, 0.34% active. AID 707. inhibition, % at 2 µM. recombinant human sEH enzymatic activity assay; in the data active means inhibition above about 80%
CYP2C19 activ – activators of human cytochrome P450 2C19; 96,000 tested, under 10 active; AID 1025; recombinant CYP2C19, luciferin-H EGE luminescence; hits give high values; 0 = fully inhibited enzyme, 1 = untreated enzyme; activation factor at 5 µM; P33261;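 active means activation factor of at least 2 at 5 µM in the primary screen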;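 further: 0 = wells with 2.5 mM tranylcypromine and 1 = vehicle-only wells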
Target sequence (P33261 whole entry, looked up): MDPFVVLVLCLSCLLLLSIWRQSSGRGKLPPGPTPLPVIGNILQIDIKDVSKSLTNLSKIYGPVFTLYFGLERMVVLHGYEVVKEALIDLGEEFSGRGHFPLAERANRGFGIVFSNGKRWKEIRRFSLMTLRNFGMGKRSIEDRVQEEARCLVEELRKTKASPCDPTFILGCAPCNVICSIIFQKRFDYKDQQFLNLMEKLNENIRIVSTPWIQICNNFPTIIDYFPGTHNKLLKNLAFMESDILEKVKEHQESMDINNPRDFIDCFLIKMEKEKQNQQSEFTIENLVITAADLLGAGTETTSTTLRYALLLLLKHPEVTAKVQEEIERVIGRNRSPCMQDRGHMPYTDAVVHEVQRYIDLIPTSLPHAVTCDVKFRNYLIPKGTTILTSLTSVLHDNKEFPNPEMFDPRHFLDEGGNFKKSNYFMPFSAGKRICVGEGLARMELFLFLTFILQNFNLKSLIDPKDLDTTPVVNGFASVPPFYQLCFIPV
CYP2C19 inh – inhibitors of human CYP2C19; P33261; CYP2C19 Supersomes, luciferin-H EGE luminescence, 30 min; inhibition, % at 5 µM; 96,000 tested, 21% active;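 active means CYP2C19 inhibition above a set limit at 5 µM in the primary screen, cut at about 50% in these data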;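 further: plate controls were negative control wells for no effect and 2.5 mM tranylcypromine positive control for full effect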
sEH act – increases human soluble epoxide hydrolase activity; P34913; purified human sEH enzymatic activity, activator screen; activation, % at 2 µM; 91,000 tested, 0.04% active; AID 717; in the data active means activation above about 37%
CYP2C9 activ – activators of human CYP2C9 | P11712 | recombinant CYP2C9, luciferin-H conversion, luminescence; hits give high values; factor 1 = untreated enzyme, 0 = blocked | activation factor at 5 µM | 96,000 tested, 1.4% active | AID 1024;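 active means activation factor of 2 or more for CYP2C9 at a 5 µM dose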;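 further: 0 = sulfaphenazole-blocked wells and 1 = vehicle-only wells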
CYP2C9 inhib – human CYP2C9 inhibition; P11712; CYP2C9 Supersomes, luciferin-H conversion, luminescence; inhibition, % at 5 µM; 96,000 tested, 20% active; AID 777;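 active means blocking of liver enzyme CYP2C9 beyond about 50% at 5 µM, limit read from the data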
Starred values were filed as active, the others as inactive. This is a sample that favours compounds with a hit; in the whole collection about 27% have one here.

What do the screens show for `CN(C)CCNc1oc(-c2cccc(Cl)c2)nc1C#N`?
sEH inh: -11.3; CYP2C19 activ: 1; CYP2C19 inh: 1.8; sEH act: 11.9; CYP2C9 activ: 0.9; CYP2C9 inhib: 9.1

How did Cc1nn(C)c(C)c1S(=O)(=O)N(CC(=O)N1CCc2ccccc21)c1ccc(C(C)C)cc1 do in these assays?
sEH inh: -12.8; CYP2C19 activ: 0.4; CYP2C19 inh: 58.6*; sEH act: 9.9; CYP2C9 activ: 0.3; CYP2C9 inhib: 74.4*

Results for Oc1[nH]c2ccccc2c1/C=N/c1nccs1 ?
sEH inh: -14.3; CYP2C19 activ: 0.5; CYP2C19 inh: 53.4*; sEH act: 16.1; CYP2C9 activ: 0.9; CYP2C9 inhib: 13.9

How did O=C(NCc1ccccc1)N1CCN(c2ccccc2F)CC1 do in these assays?
sEH inh: 4.6; CYP2C19 activ: 0.4; CYP2C19 inh: 62.1*; sEH act: -6.9; CYP2C9 activ: 0.9; CYP2C9 inhib: 14.1

How did Cc1ccc(C2C(/C=C3/SC(=S)NC3=O)=C(c3cccs3)Oc3ccccc32)cc1 (stereo unspecified) do in these assays?
sEH inh: -10.8; CYP2C19 activ: 1; CYP2C19 inh: 1.1; sEH act: 13.0; CYP2C9 activ: 0.3; CYP2C9 inhib: 67.6*

What do the screens show for `CCCN(CCO)Cc1cccc(Oc2ccccc2)c1`?
sEH inh: 6.9; CYP2C19 activ: 0.6; CYP2C19 inh: 42.1; sEH act: -5.9; CYP2C9 activ: 1; CYP2C9 inhib: 4.1

Results for COc1ccc(C(=O)/C=C(\C)Nc2ccc3c(c2)OCO3)cc1 ?
sEH inh: 2.1; CYP2C19 activ: 0.9; CYP2C19 inh: 11.3; sEH act: -1.5; CYP2C9 activ: 0.9; CYP2C9 inhib: 5.0

Results for CCC(CC)C(=O)Nc1c2c(nn1-c1ccc(OC)cc1)CS(=O)(=O)C2 ?
sEH inh: 3.8; CYP2C19 activ: 1; CYP2C19 inh: 1.9; sEH act: -2.9; CYP2C9 activ: 0.5; CYP2C9 inhib: 54.6*

Results for CCC(=O)N/C=C/n1cnc2cc(C(F)(F)F)ccc21 ?
sEH inh: -8.2; CYP2C19 activ: 0.2; CYP2C19 inh: 80.5*; sEH act: 8.3; CYP2C9 activ: 0.6; CYP2C9 inhib: 38.4

What do the screens show for `O=[N+]([O-])c1ccccc1N/N=C\c1ccccc1Cl`?
CYP2C19 activ: 0.4; CYP2C19 inh: 63.8*; CYP2C9 activ: 0.7; CYP2C9 inhib: 32.8

Results for CS(=O)(=O)NCCSCc1c(F)cccc1Cl ?
sEH inh: -15.0; CYP2C19 activ: 0.8; CYP2C19 inh: 22.2; sEH act: 12.7; CYP2C9 activ: 0.8; CYP2C9 inhib: 15.5

What do the screens show for `CC1=C(C#N)C(NC(=O)c2ccco2)(C(F)(F)F)C(=O)N1` (stereo unspecified)?
sEH inh: -9.0; CYP2C19 activ: 1; CYP2C19 inh: 2.5; sEH act: 9.1; CYP2C9 activ: 1.2; CYP2C9 inhib: -23.0

What do the screens show for `Cc1ccc(S(=O)(=O)N2CCCCC2)cc1C(=O)Nc1ccc(N2CCOCC2)cc1`?
sEH inh: 14.3; CYP2C19 activ: 0.9; CYP2C19 inh: 8.0; sEH act: -11.2; CYP2C9 activ: 1; CYP2C9 inhib: 4.7

Results for CC1=CC(C)(C)N2C(=O)C3(C(C#N)=C(N)Oc4cc(C)oc(=O)c43)c3cccc1c32 (stereo unspecified) ?
sEH inh: 8.3; CYP2C19 activ: 0.5; CYP2C19 inh: 48.9; sEH act: -6.0; CYP2C9 activ: 0.8; CYP2C9 inhib: 23.4

How did Cc1cc2ncn(C3CC(=O)N(Cc4ccc(N5CCCC5=O)cc4)C3=O)c2cc1C (stereo unspecified) do in these assays?
sEH inh: 8.3; CYP2C19 activ: 0.7; CYP2C19 inh: 30.2; sEH act: -8.6; CYP2C9 activ: 0.6; CYP2C9 inhib: 37.0

Results for Cc1cc(N2CCN(c3ccccc3)CC2)n2nnnc2n1 ?
CYP2C19 activ: 1; CYP2C19 inh: 2.0; CYP2C9 activ: 0.8; CYP2C9 inhib: 15.9

Results for CCOC(=O)c1ccc(NC(=O)CSc2nnc(C3CC3)n2CC)cc1 ?
sEH inh: -6.6; sEH act: 5.9

How did O=C(CN(c1ccc(Cl)c(Cl)c1)S(=O)(=O)c1ccccc1)N1CCc2ccccc2C1 do in these assays?
sEH inh: 0.5; CYP2C19 activ: 0.1; CYP2C19 inh: 88.6*; sEH act: -2.3; CYP2C9 activ: 0.5; CYP2C9 inhib: 50.0*

How did O=C(O)c1ccccc1C(=O)OCCCCOC(=O)c1ccccc1C(=O)O do in these assays?
CYP2C19 activ: 1.1; CYP2C19 inh: -6.1; CYP2C9 activ: 0.9; CYP2C9 inhib: 5.4

What do the screens show for `Cc1cccnc1NC(=O)CSc1nnc(Cc2ccccc2)o1`?
sEH inh: -1.6; sEH act: 1.3

What do the screens show for `O=C(c1ccc(-c2ccccc2)cc1)N1CCCC1`?
sEH inh: 3.1; CYP2C19 activ: 0.9; CYP2C19 inh: 7.4; sEH act: -1.9; CYP2C9 activ: 0.9; CYP2C9 inhib: 8.5

How did CC1CCN(S(=O)(=O)c2ccc(Br)s2)CC1 do in these assays?
sEH inh: -6.8; CYP2C19 activ: 0; CYP2C19 inh: 95.2*; sEH act: 4.9; CYP2C9 activ: 0.6; CYP2C9 inhib: 42.7

What do the screens show for `c1ccc(OCCSc2nnnn2C2CCCCC2)cc1`?
sEH inh: 13.1; CYP2C19 activ: 0.3; CYP2C19 inh: 67.9*; sEH act: -14.2; CYP2C9 activ: 0.2; CYP2C9 inhib: 82.5*

What do the screens show for `Cc1cccc(OCCCC(=O)Nc2ccc(Br)cc2)c1`?
sEH inh: 72.7; CYP2C19 activ: 0.4; CYP2C19 inh: 58.7*; sEH act: -72.7; CYP2C9 activ: 0.6; CYP2C9 inhib: 41.8

What do the screens show for `Cc1ccc2c(n1)CC(C)(C)C/C2=N\O`?
sEH inh: 7.3; sEH act: -7.5

What do the screens show for `Cc1ccc(N2C(=O)N(CC(=O)NCc3ccc(Cl)cc3)C(=O)C2C)cc1` (stereo unspecified)?
CYP2C19 activ: 0.3; CYP2C19 inh: 73.8*; CYP2C9 activ: 0.8; CYP2C9 inhib: 22.3

What do the screens show for `Cc1cccc(OC(=O)c2ccc3nccnc3c2)c1`?
sEH inh: -2.0; CYP2C19 activ: 0.9; CYP2C19 inh: 7.0; sEH act: 4.3; CYP2C9 activ: 0.5; CYP2C9 inhib: 53.7*

How did CCn1c(SCC(=O)Nc2nc3ccc(OC)cc3s2)nc2c1c(=O)n(C)c(=O)n2C do in these assays?
CYP2C19 activ: 0.7; CYP2C19 inh: 28.2; CYP2C9 activ: 0.4; CYP2C9 inhib: 62.4*

What do the screens show for `O=C(c1cc2ccccc2oc1=O)N(Cc1ccco1)Cc1cccs1`?
sEH inh: 5.1; CYP2C19 activ: 0.7; CYP2C19 inh: 33.3; sEH act: -4.9; CYP2C9 activ: 0.3; CYP2C9 inhib: 66.0*
